Shown are actives, neighbours in structure and some others; about 2.6% of the full set was active somewhere.
TLR9-MyD88 block = TLR9-MyD88 interaction inhibition; Q9NR96+Q99836; CHO BLA complementation TLR9-MyD88, CCF4 FRET ratio; inhibition, % at 4.98 µM; actives 0.21% (n = 340,000); AID 504734;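 active means inhibition above the mean over all tested compounds plus 3 SD, cut at about 21% in these data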
PRMT1 FP inh = inhibitors of human PRMT1; Q99873; recombinant PRMT1, activity-based probe fluorescence polarization; inhibition, % at 2.79 µM; actives 1.3% (n = 370,000);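 active means inhibition above about 21% made by adding two undisclosed values, limit read from the data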
Granule exo inh = blocks lytic granule exocytosis; TALL-104 LAMP-1 surface exposure, flow cytometry; cells stimulated with thapsigargin and PMA; inhibition, % at 10 µM; actives 0.66% (n = 360,000); AID 651702;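 active means inhibition above about 55%, limit read from the data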
NOD2 RIPK2 PPI = inhibitors of human NOD2-RIPK2 interaction. AID 624267. actives 0.38% (n = 360,000). O43353. inhibition, % at 4.98 µM. CHO BLA complementation NOD2-RIPK2, CCF4 ratio; in the data active means inhibition above about 21%
TLR4-MyD88 BLA = inhibitors of human TLR4-MyD88 binding; O00206+Q99836; HeLa CL3-4 TLR4/MyD88 BLA complementation, FRET ratio; inhibition, % at 8.4 µM; actives 0.18% (n = 200,000); AID 861; in the data active means inhibition above about 25%
ABHD5-PLIN5 inh = blocks binding of human ABHD5 to perilipin-5; actives 0.78% (n = 360,000); Q00G26+Q8WTS1; inhibition, % at 4 µM; Split G. princeps luciferase complementation, luminescence, 4 h;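 active means inhibition above the mean inhibition across every tested compound plus 3 SD, cut at about 22% in these data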
ABHD5 PLIN5 conf = ABHD5-PLIN5 interaction inhibition, confirmed. shares compounds with ABHD5-PLIN5 inh. biochemical ABHD5-PLIN5 interaction, luminescence. inhibition, % at 4 µM. actives 67% (n = 2,200). AID 651612; in the data active means inhibition above about 23%
HNF4 counter = active in HNF4 split-luciferase counter-screen for ABHD5-PLIN5 inhibitors; shares compounds with ABHD5-PLIN5 inh; HNF4 dimerization, luminescence, biochemical; inhibition, % at 4 µM; actives 77% (n = 2,200); AID 651674;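 active means mean inhibition across replicate wells exceeding the computed hit threshold, cut at about 13% in these data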;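 further: light from luciferase halves that rejoin when HNF4 fusion proteins dimerize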
Numbers stand for hits; 0 = inactive; - = no result given.

SMILES	TLR9-MyD88 block	PRMT1 FP inh	Granule exo inh	NOD2 RIPK2 PPI	TLR4-MyD88 BLA	ABHD5-PLIN5 inh	ABHD5 PLIN5 conf	HNF4 counter
CC(=O)Nc1cccc(C(=O)/C=C/c2ccc(Br)cc2)c1	0	0	0	0	0	78.9	94.5	88.2
O=C(O)c1cccc(S(=O)(=O)Nc2ccc3oc(=O)sc3c2)c1	0	85.3	0	0	0	62.9	0	41.7
COc1ccc(/C=C2\CCC/C(=C\C=N\N(C)C)C2=O)cc1	0	0	0	0	0	36.3	36.0	72.2
O=C(Nc1ccc(F)cc1)OCc1cn(Cc2ccc(F)cc2)nn1	-	0	-	-	-	-	-	-
CC[C@@H](C)[C@@H]1CN([C@@H](CN2CCC[C@H]2CN2C(N)=NC[C@@H]2Cc2ccccc2)C(C)C)C(=N)N1CCCC1CCCC1	0	-	0	0	-	28	0	0
CCSc1nnc(NC(=O)c2nc(S(=O)(=O)Cc3ccc(F)cc3)ncc2Cl)s1	0	0	0	0	-	24	80	49
Cc1ccc(S(=O)(=O)NCC2CCN(C(=O)C(=O)c3cc4ccccc4o3)CC2)cc1	-	0	-	-	-	-	-	-
CCCCOC(=O)/C=C\C(=O)NC(N)=O	0	0	0	0	-	51	71	57
COC(=O)[C@]12C[C@H](CC(=O)N3CCN(C(=O)C4CC4)CC3)C(=O)N(Cc3ccccc3)C1=C[C@H](C(C)(C)C)O[C@@H]2C	-	0	-	-	-	-	-	-
CCOc1ccc(CCN2C(=S)N([C@@H](Cc3ccc(O)cc3)CN3CCC[C@@H]3CN3C(=S)NC[C@@H]3CC(C)C)C[C@@H]2CC(C)C)cc1	-	0	0	0	-	27.7	0	0
CC(C)(C)n1nnnc1CN(Cc1ccco1)Cc1cc2cc3c(cc2[nH]c1=O)OCO3	0	23.6	0	0	0	42.4	23.9	33.8
COc1cccc2c1C(=O)C=C(C)C2=O	0	0	64	0	0	37	57	64
OC[C@H]1O[C@@H](c2nc(-c3cccc4ccccc34)no2)[C@H](O)[C@@H]1O	-	0	0	0	-	0	-	-
NC(=S)N=Nc1c(O)n(CCCl)c2ccccc12	-	0	0	0	0	0	-	-
COc1cc(OC)c(NC(=O)C(Sc2nc(C)cc(C)c2C#N)c2ccccc2)cc1Cl (configuration not stated)	-	0	-	-	-	-	-	-
CN1C(=O)c2cc(NC(=O)Nc3ccccc3)ccc2OC[C@H]2O[C@@H](CC(=O)NC3Cc4ccccc4C3)CC[C@@H]21	-	0	-	-	-	-	-	-
CCOc1ccccc1N(CC(=O)Nc1ccc(OC)cc1OC)S(=O)(=O)c1ccccc1	0	0	0	0	-	0	-	-
c1ccc2[nH]c(COCc3nc4ccccc4[nH]3)nc2c1	-	0	-	-	-	-	-	-
Nc1ccn([C@@H]2O[C@H](C(=O)N[C@H](Cc3ccccc3)C(=O)N3CCC(F)(F)CC3)[C@@H](O)[C@H]2O)c(=O)n1	-	0	-	-	-	-	-	-
COc1cccc(CC2(CO)CCCN(Cc3ccc(-c4ccco4)cc3)C2)c1 (configuration not stated)	0	0	0	0	0	24	22	32
FC(F)(F)c1ccc(CSc2nccn2-c2ccccc2)cc1	0	0	0	0	0	0	-	-
CC(C)C[C@H]1CNC(=S)N1C[C@H]1CCCN1C[C@H](CC(C)C)N1C[C@H](Cc2ccc(O)cc2)N(CCc2ccccc2)C1=S	-	0	0	0	-	26.1	0	0
CCOc1ccccc1N1CCN(C(=O)c2ccc(NS(=O)(=O)c3ccc4[nH]c(=O)[nH]c4c3)cc2)CC1	0	0	0	0	-	0	-	-
CCOC(=O)[C@]12CCCC=C1N(Cc1ccc(OC)cc1)C(=O)[C@@H]2CC(=O)NCCc1ccccc1OC	-	0	-	-	-	-	-	-
Cc1c(NS(=O)(=O)c2cccc(C(=O)NCc3ccco3)c2)c(=O)n(-c2ccccc2)n1C	0	0	0	0	-	25.2	0	14.3
O=c1cc(-c2ccccc2)[nH]n1-c1ccccc1	0	0	0	0	-	0	-	-

Screening data from PubChem BioAssay.
